# Screens: PubChem, several laboratories
# ROMK mod: ROMK potassium channel modulators, primary screen, cell-based, thallium flux, MLSMR library; ATP-sensitive inward rectifier potassium channel 1 (Homo sapiens), P48048; Tet-inducible ROMK, thallium flux fluorescence; actives lie on both sides; B-score at 10 µM; hit rate 2% among 130,000; AID 1918, 2009;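 active = signal ratio slope over the read window, or its plate-corrected B-score, at least 3 SD from the plate mean, either direction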;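 also: B-score of the F/F0 ratio slope over 7 to 12 s after thallium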
# Target sequence (P48048 whole entry, looked up): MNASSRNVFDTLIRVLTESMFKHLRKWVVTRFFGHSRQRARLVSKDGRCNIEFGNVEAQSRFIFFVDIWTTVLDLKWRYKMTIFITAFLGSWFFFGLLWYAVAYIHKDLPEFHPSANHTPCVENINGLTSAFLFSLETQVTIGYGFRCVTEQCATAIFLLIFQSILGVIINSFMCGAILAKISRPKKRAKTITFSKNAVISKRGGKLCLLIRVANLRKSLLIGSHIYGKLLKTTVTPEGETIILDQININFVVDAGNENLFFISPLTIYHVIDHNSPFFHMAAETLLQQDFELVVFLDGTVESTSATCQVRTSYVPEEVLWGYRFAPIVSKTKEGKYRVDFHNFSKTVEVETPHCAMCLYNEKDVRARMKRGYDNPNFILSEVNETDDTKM
# HMGR II inh: inhibitors of E. faecalis class II HMGR, primary screen, biochemical, Enterococcus faecalis; HMG-CoA reductase (Enterococcus faecalis, mvaE); AID 1066, 2008; inhibition, % at 10 µM; purified E. faecalis HMGR, NADPH absorbance 340 nm kinetic; hit rate 0.41% among 190,000;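 active = inhibition above a set limit, the median over all tested compounds plus 3 SD, cut at about 9.5% in these data; inconclusive = no clear call, values can overlap the other calls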;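 also: enzyme runs in reverse so mevalonate oxidation gives rising NADPH absorbance; 0% = complete reaction with DMSO and 100% = background rate lacking mevalonate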
# Calpain2 inh: inhibitors of pig calpain II, primary screen, biochemical, fluorogenic peptide substrate, 1536-well. AID 1236, 2008. purified calpain II, 30 min. hit rate 0.37% among 220,000. inhibition, % at 16 µM;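 active = inhibition above about 50%, limit read from the data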
# 14-3-3 Bad PPI: inhibitors of 14-3-3 zeta/Bad binding, primary screen, biochemical, TR-FRET, bovine 14-3-3 zeta. 14-3-3 protein zeta/delta (Bos taurus), P63103. TR-FRET 14-3-3zeta/Dy647-pBad peptide displacement, 1 h. inhibition, % at 21.7 µM. hit rate 0.71% among 220,000;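 active = inhibition above about 70%, limit read from the data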;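 also: 0% = full 14-3-3 plus peptide FRET controls and 100% = background without 14-3-3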
# Target sequence (P63103 whole entry, looked up): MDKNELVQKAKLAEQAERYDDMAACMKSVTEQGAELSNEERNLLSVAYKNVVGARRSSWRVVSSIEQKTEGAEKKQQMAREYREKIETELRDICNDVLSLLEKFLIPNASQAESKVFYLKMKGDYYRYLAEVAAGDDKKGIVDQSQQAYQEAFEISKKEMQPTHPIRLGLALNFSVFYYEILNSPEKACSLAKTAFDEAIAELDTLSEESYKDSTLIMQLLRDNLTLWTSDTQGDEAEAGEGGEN
# zVAD death inh: inhibitors of zVAD-triggered necroptosis, primary screen, L929 cells. L929 zVAD necroptosis rescue, ATP luminescence, 24 h; with zVAD 60 µM. viability rescue, % at 10 µM. hit rate 0.38% among 220,000;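 active = activation, scaled between plate controls, above about 75%, limit read from the data; inactive = activation under that limit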;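 also: 0% = zVAD with DMSO and 100% = DMSO alone without zVAD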
# TNF death inh: inhibitors of TNF-alpha triggered necroptosis, primary screen, cell-based, Jurkat FADD-/-, single concentration. Jurkat FADD-/- TNF necroptosis rescue, ATP luminescence, 24 h; 0 = TNF only, 100 = no-TNF cells. activation (protection from cell death), % at 10 µM. hit rate 0.068% among 220,000. AID 463075, 2010;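 active = activation, meaning protection from cell death, of at least 50% relative to plate controls; inactive = activation below 50%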;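 also: necroptosis triggered by 40 ng/mL TNF-alpha added together with compound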
# zVAD death conf: inhibitors of zVAD-triggered necroptosis in L929, confirmation, L929 cells, duplicate runs; shares compounds with zVAD death inh; L929 zVAD-induced necroptosis rescue, ATP luminescence, 24 h; activation (protection from necroptosis), % at 10 µM; hit rate 16% among 760; AID 463117, 2010;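 active = mean protection from necroptosis of at least 50% over duplicate tests; inactive = mean protection below 50%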;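 also: 0% = cells with zVAD alone and 100% = vehicle cells without zVAD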
# ROMK hit retest: ROMK channel modulator hit retest, confirmation, cell-based, thallium flux, duplicate, resupplied hits; fluorescence ratio; stronger effect = lower value; hit rate 54% among 3,000; AID 1917, 2009; normalized thallium flux (F/F0 slope) at 10 µM; shares compounds with ROMK mod;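 active = Flux at 10 µM at least 3 SD below or above vehicle control mean in one or both replicates; inconclusive = no clear call, values can overlap the other calls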
# * marks the source's active call; other numbers are inactive results; ? = inconclusive; · = no result given. Rows were chosen to be rich in hits. Some 3% of all compounds tested hit in one or more screens of this group.
SMILES,ROMK mod,HMGR II inh,Calpain2 inh,14-3-3 Bad PPI,zVAD death inh,TNF death inh,ROMK hit retest,others
Cc1cc(NCCCN2CCOCC2)n2ncc(-c3ccc(Cl)cc3)c2n1,·,-4.0,-93.4,-0.4,84.4*,-1.2,·,zVAD death conf=1.0
CC(=O)Nc1ccc(S(=O)(=O)N(Cc2ccccc2)C(C)C)cc1,·,4.1,-15.7,2.4,-0.3,-4.0,·,
O=C(/C=C/c1ccc2ccccc2n1)N1CCN(S(=O)(=O)c2ccccc2F)CC1,·,·,4.6,-6.5,83.7*,1.8,·,zVAD death conf=4.7
O=C(/C=C/c1ccc2c(c1)OCO2)NCc1ccncc1,0.101,·,-32.5,4.2,1.9,3.2,·,
O=C(Nc1cccc(N=Cc2cc(Br)cc(Br)c2O)c1)c1ccco1,·,-5.5,-22.3,20.7,0.4,-4.1,0.11*,
N#C/C(=C\C=C\c1ccccc1[N+](=O)[O-])C(=O)NC1CCCCC1,-0.787,-2.3,-22.4,-4.8,75.4*,-1.7,·,zVAD death conf=0.1
CCn1nc(C(=O)OCc2cccc(S(=O)(=O)N(C)C)c2)c2ccccc2c1=O,·,·,1.6,1.2,-0.7,-5.0,?,
O=C(Cn1ncc2c3ccccc3n(Cc3ccc(F)cc3)c2c1=O)N1CCN(c2ncccn2)CC1,-2.87*,-1.9,-221.5,-19.8,-1.2,-1.7,0.0673*,
COc1ccc(S(=O)(=O)NC(C)C(=O)O)cc1 (centres undefined),1.03*,-1.5,5.4,-5.6,0.6,0.8,0.0736,
Cc1ccccc1Cn1cc(NC(=O)c2cc(C3CC3)on2)cn1,·,·,32.4,-1.0,0.3,4.7,·,
CC(=O)c1ccc(N2CCN(C(=O)c3cccc(Oc4ccccc4)c3)CC2)cc1,-2.03,0.8,48.2,12.4,0.1,-0.9,0.0805,
Cc1cc(C(C)(C)C)cc(S(=O)(=O)Nc2cccc(C(=O)O)c2)c1C,4.74*,-3.7,-31.7,4.9,2.2,0.6,0.0792,
COCCNC(=O)c1onc(CSc2ccccc2C)c1C(=O)O,·,-4.0,-22.3,29.0,-0.4,-1.2,·,
Clc1ccc(COc2cccc(CNCc3ccncc3)c2)cc1,-3.79*,-0.9,26.6,20.8,1.1,-2.5,0.0708,
CC(C)(C)n1ncc2c(=O)n(CC(=O)NCc3ccc(F)cc3)cnc21,3.91*,-5.0,-5.5,2.2,2.3,-6.2,0.0839,
COc1ccc(CCNC(=O)CCc2ccc(S(=O)(=O)NC(C)C)cc2)cc1,0.403,-0.5,18.8,-3.7,·,-0.8,·,
CCC(C)C(NC(N)=O)C(=O)Nc1ccc(C(=O)OC)cc1 (centres undefined),-0.304,-2.5,-2.8,-7.5,77.8*,0.5,·,zVAD death conf=4.1
COc1ccc(C(=O)/C(=C\c2ccco2)N2C=CC=CC2=C(C#N)C#N)cc1,·,-4.7,-82.1,-1.0,96.8*,11.2,0.0382*,zVAD death conf=27.7
NC(=O)c1ccc(C(F)(F)F)n(Cc2cccc(Cl)c2)c1=O,-1.79,-7.0,-5.5,5.2,-0.2,-6.6,·,
O=C(N/N=C/c1cn(-c2cccs2)nc1-c1ccccc1)c1ccc(O)cc1,-3.51*,1.4,-44.3,-0.1,1.8,-8.7,0.0589*,
CCOc1ccc(C2C(C(=O)Nc3cc(C)on3)c3ccccc3C(=O)N2CCN2CCOCC2)cc1 (centres undefined),-4.13*,-2.4,-28.2,-5.6,2.0,3.6,0.0803,
CC(=O)N(C(C)=O)S(=O)(=O)c1ccc(N=NN2CCOCC2)cc1,·,-0.4,-9.0,-6.4,0.7,1.5,·,
O=C(Nc1ccc(Cl)cc1)N1N=CCC1c1ccccc1 (centres undefined),-3.08*,·,-8.2,1.9,79.3*,92.1*,0.0639*,zVAD death conf=25.1
COc1ccc(CN(C)C(=O)CCl)cc1,-0.483,1.2,-5.0,-3.8,2.6,-7.0,·,
N#CC1=C(N)C(C#N)(C#N)C(c2cccnc2)C2CCCC=C12 (centres undefined),·,-2.0,-117.5,-1.4,1.5,-1.4,·,
SMILES,ROMK mod,HMGR II inh,Calpain2 inh,14-3-3 Bad PPI,zVAD death inh,TNF death inh,ROMK hit retest,others
N#C/C(=C\c1ccc(C#N)cc1)C(=O)c1ccccc1,·,·,-18.7,-3.6,0.8,1.0,·,
CC1(C)Cc2ccccc2C(/C(=N\Nc2cccc(Cl)c2)C(N)=O)=N1,-1.57,-6.1,23.8,-2.0,8.8,2.9,·,
C=CCN(C(=O)CSc1nc2c(sc3ccccc32)c(=O)n1CCN(CC)CC)c1ccccc1,1.69,-6.3,12.4,-8.5,-0.8,2.8,·,
COc1cc(/C=C/C(=O)O)cc(S(=O)(=O)Nc2ccc3c(c2)OCO3)c1OC,-1.82,-3.5,12.7,-1.4,4.2,-0.4,·,
CCOc1ccc2[nH]c(=O)c(CN(CCO)C(c3nnnn3C3CCCCC3)C(C)C)cc2c1 (centres undefined),-2.42*,6.2,-2.6,3.9,-0.6,-3.5,0.0595*,
Cc1ccn2c(C(=O)c3ccc(Cl)cc3)cnc2c1,-0.432,0.4,-4.4,6.3,61.9,-2.3,·,
CN(C)c1ccc(/C=C(\C#N)C(=O)c2ccccc2)cc1,·,·,3.9,-13.5,-0.2,-11.8,0.0655*,
N#C/C(=C\c1ccccc1[N+](=O)[O-])C(=O)NC1CCCCC1,·,1.1,9.7,-7.4,1.3,-5.2,·,
O=c1[nH]c(N2CCCCC2)nc2ncn(Cc3ccccc3)c12,·,·,1.9,-10.4,0.2,2.8,·,
COc1cccc2sc(Nc3nc(-c4ccncc4)cs3)nc12,1.03,-7.5,-29.8,54.0,6.8,-4.5,·,
Cc1c(CCOC(=O)CC23CC4CC(CC(C4)C2)C3)sc[n+]1CC(=O)c1ccccc1,-6.14*,-6.8,11.9,-2.8,-2.3,1.2,0.0467*,
O=c1cc(CN2CC(O)Cc3ccc4ccccc4c32)nc2sccn12 (centres undefined),-1.2,2.2,-30.7,1.6,-0.2,-0.7,·,
C=CCN1C(c2cccc(C(F)(F)F)c2)=CS/C1=C(/C#N)c1nnc(N2CCOCC2)n1-c1ccccc1,-4.6*,-0.1,-13.7,22.2,·,-2.7,0.0467*,
COc1ccccc1-c1cc(C(F)(F)F)nc(S(C)(=O)=O)n1,-3.86*,-3.8,-206.5,-3.8,-0.4,-23.4,0.0599*,
O=C(CN1C(=O)CSc2ccc(S(=O)(=O)N3CCOCC3)cc21)NCCCN1CCc2ccccc2C1,-1.14,-0.4,0.6,-8.1,0.2,0.7,·,
